TbPYK inhibitor – inhibitors of Trypanosoma brucei pyruvate kinase; hit rate 0.12% among 410,000; TbPYK enzyme, Kinase-Glo Plus ATP luminescence, 45 min; Potency, µM (series often up to 76.8 µM), inactives show top-dose activity, negative = inhibition, actives largely listed as inhibitors; Q57TT1; AID 624173; note: potency is the fitted concentration of half-maximal effect; % is set by controls: 0 for no effect and ±100 for the full control effect; nearly all actives have a fitted effect of over 50% in size
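Luminescent Kinase-Glo Plus end-point after 45 min room-temperature reaction of T. brucei pyruvate kinase started with 130 uM ADP (final). Buffer TEA 50 mM pH 7.2 with KCl, MgCl2, BSA, Tween-20; titration-based qHTS with fitted concentration-effect curves.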
Shiga inhibitor – Shiga toxin inhibition | Vero cells, Shiga toxin protein synthesis inhibition reporter | inhibition, % at 38.7 µM | hit rate 9.2% among 290,000 | AID 2315; in the data active = inhibition mostly above about 28%, no sharp cut-off; inactive = mostly below about 43%; note: 0% is about no effect
NS1 function inh – influenza NS1 inhibition | Potency, µM (doses to about 46.1 µM), without a hit: at the top dose activity, positive = more growth | hit rate 0.4% among 270,000; calls by dose curve; note: potency is the fitted concentration of half-maximal effect; actives are rising curves; nearly all actives have a fitted effect of over 50% in size
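S. cerevisiae expressing influenza A NS1, grown in glucose, washed, then diluted 1:100 into pH 6.0 -URA galactose medium with 23 nl compound. Growth recovery read as OD600; NS1-free strain serves as control.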
Cycloheximide cs – counter-screen hit for Shiga toxin inhibitors, cycloheximide; AID 2314; hit rate 12% among 300,000; max response, %; cell reporter, cycloheximide protein synthesis inhibition counterscreen; in the data active = max response mostly above about 13%, no sharp cut-off; inactive = mostly below about 14%; note: read at 38.3 µM for the half of the compounds with a filed dose; 0% is about no effect
LmPK inhibitor – inhibitors of Leishmania mexicana pyruvate kinase; AID 1721; Potency, µM (doses to about 57.5 µM), without a hit: at the highest dose activity change, negative = inhibition, most hits filed as inhibitors; hit rate 0.37% among 290,000; purified LmPK, Kinase-Glo ATP luminescence, 1 h; note: potency is the fitted concentration of half-maximal effect; % is set by controls: 0 for no effect and ±100 for the full control effect
Target sequence (Q27686 whole entry, looked up): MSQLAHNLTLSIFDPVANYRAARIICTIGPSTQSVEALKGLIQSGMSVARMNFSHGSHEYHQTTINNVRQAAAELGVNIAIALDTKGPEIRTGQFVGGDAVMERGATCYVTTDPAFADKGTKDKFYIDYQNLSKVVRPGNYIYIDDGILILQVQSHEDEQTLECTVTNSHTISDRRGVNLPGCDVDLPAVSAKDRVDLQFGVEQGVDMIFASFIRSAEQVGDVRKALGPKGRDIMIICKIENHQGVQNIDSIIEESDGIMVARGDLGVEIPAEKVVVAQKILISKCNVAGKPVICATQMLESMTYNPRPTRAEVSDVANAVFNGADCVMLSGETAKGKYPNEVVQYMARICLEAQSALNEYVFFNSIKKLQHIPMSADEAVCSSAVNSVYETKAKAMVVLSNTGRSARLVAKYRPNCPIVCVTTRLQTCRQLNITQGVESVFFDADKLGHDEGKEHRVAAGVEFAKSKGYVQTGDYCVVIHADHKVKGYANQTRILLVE
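qHTS format; LmPK 0.1 nM; substrates PEP 0.5 mM and ADP 0.1 mM. One-hour room-temperature incubation, then coupled luciferase luminescence; 0.5 nM enzyme wells mark activation.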
SARS PLP yeast – SARS-CoV PLP inhibition in yeast; hit rate 0.19% among 330,000; Potency, µM (doses to about 32.9 µM), for the others: at the top dose activity, positive = growth rescue, usual class: activators; S. cerevisiae expressing SARS-CoV PLpro, growth rescue; AID 485353; calls by dose curve; note: potency is the fitted concentration of half-maximal effect; 0% is about no effect; nearly all actives have a fitted effect of over 55% in size
Starred values were filed as active, the others as inactive; i = inactive; ? = inconclusive; nt = no result shown; + = active, no number; [ ] = remark or other dose. This excerpt belongs to a sample that is enriched for hits. Unless noted, calls come from the whole dose curve; as a rule, active = well fitted curve in the direction sought with a large enough effect; inconclusive = small, poorly fitted or top-dose-only effect, or another doubt; inactive = no such curve, though single readings can be large; an effect the other way counts as inactive or inconclusive.

SMILES	TbPYK inhibitor	Shiga inhibitor	NS1 function inh	Cycloheximide cs	LmPK inhibitor	SARS PLP yeast
Cc1ccc(Cl)cc1Nc1nc(-c2sc(NC(=O)c3ccccc3)nc2C)cs1	nt	38	21%	12	-18%	3%
CCCc1ccc(OCc2ccc(C(=O)O)o2)c(OC)c1	3%	134*	-3%	74*	5%	3%
c1ccc(CC2CCN(Cc3nc(-c4ccccc4)no3)CC2)cc1	1%	29	-38%	15*	3%	-8%
CCc1ccc(NC(=O)Nc2cccc(OC)c2)cc1	5%	105*	nt	26*	-1%	-1%
CCN(CC)C(=O)C1CCCN(c2ncnc3c2cnn3-c2cccc(C)c2)C1 (configuration not stated)	7%	63*	-40%	34*	8%	-17%
O=C(CC(SCCO)c1ccc(F)cc1)c1ccco1 (configuration not stated)	-5%	104*	-146%	52*	-6%	-12%
CCCOC(=O)c1cccc(Nc2nc(CCC)cc(=O)[nH]2)c1	-2%	nt	nt	nt	nt	nt
O=C1C(Cl)=C(N2CCC(C(=O)O)CC2)C(=O)c2ccccc21	1%	-8	6%	1	?	-3%
COc1ccc(-n2ccc3ccccc32)cc1	7%	32	-2%	25*	-2%	0%
CC(=O)c1c(C)nn(-c2ccccc2)c1C	-1%	-3	3%	-1	-3%	0%
CC1(C(=O)NS(=O)(=O)c2ccccc2)CCN1C(=O)CC(c1ccccc1)c1ccccc1 (configuration not stated)	5%	nt	nt	nt	nt	nt
O=C(Nc1ccc(CN2CCOCC2)cc1)c1ccc(F)cc1	-3%	60*	3%	29*	0%	3%
COc1cc(SC)ccc1C(=O)OCC(=O)NC1CCCCC1	-1%	35	nt	60*	17%	-6%
CC(=O)N1C=Cc2c(c(C)c3c([nH]c4ccccc43)c2C)C1	nt	25	-44%	17*	2%	-9%
Cc1cccc(N2CC(C(=O)Nc3nnc(SCc4ccccn4)s3)CC2=O)c1 (configuration not stated)	-12%	24	?	7	-2%	1%
Cc1ccccc1NC(=S)/C(=C(\[O-])c1ccc(C)c([N+](=O)[O-])c1)[n+]1ccccc1	0%	-8	-4%	-1	-2%	-6%
CCOC(=O)/C(C#N)=C\c1ccc(N2CCN(C)CC2)cc1	1%	13	-13%	26*	3%	6%
CN(C)c1ccc(C2CC(c3cccc(NS(C)(=O)=O)c3)=NN2C(=O)c2ccccc2)cc1 (configuration not stated)	-4%	18	3%	-1	5%	0%
COc1cccc(CN(C)C[C@H]2OCc3cnnn3CCCC(=O)N([C@@H](C)CO)C[C@@H]2C)c1	-8%	nt	nt	nt	nt	nt
Cc1ccc(C(=O)N/N=C\c2ccc(-c3ccc(Cl)c(Cl)c3)o2)cn1	-6%	7	-2%	1	3%	-1%
CC(C)c1ccccc1NC(=O)Cn1c(/C=C/c2ccccc2)nc2ccccc21	0%	53*	-6%	36*	-8%	0%
CCCCC(=O)N1CCc2cc(OC)c(OC)cc2C1COc1ccc(OC)cc1 (configuration not stated)	2%	nt	nt	nt	nt	nt
COc1ccc2nc(NC(=O)CSC3=NCCS3)sc2c1	-2%	55	5%	32*	5%	-6%
O=C1c2ccccc2C(=O)C2OC12 (configuration not stated)	nt	24	-81%	-1	8%	-5%
CNC(=S)N1CCN(c2nc(-c3cccc(OC)c3)cs2)CC1	2%	1	10%	9.9*	1%	3%
SMILES	TbPYK inhibitor	Shiga inhibitor	NS1 function inh	Cycloheximide cs	LmPK inhibitor	SARS PLP yeast
Cc1ccc(NC(=S)N2CCCCC2)cc1C	-3%	43*	-3%	20*	1%	18%
COc1ccccc1CN1CCN(Cc2nc(Cc3ccccc3)no2)CC1	-17%	-7	-1%	0	2%	1%
CCCCn1c(N)c(N(CCOC)C(=O)c2cc(S(=O)(=O)N3CCCCC3)ccc2C)c(=O)[nH]c1=O	-2%	nt	nt	nt	nt	nt
COc1cccc(/C=C2\SC(=S)N(N3CCOCC3)C2=O)c1OC	-12%	15	-6%	23*	-1%	-15%
Cc1ccc(CNC(=O)c2ccc(NC(=O)C3=CSCCO3)cc2)cc1	1%	28*	7%	15	-6%	8%
CCOC(=O)c1sc(NC(=O)Nc2cccc(Cl)c2)cc1C	-1%	108*	-36%	62*	2%	-15%
O=C1NC(=NCc2ccccc2)S/C1=C/c1ccc(O)cc1	-3%	16	10%	13*	3%	8%
Cc1ccc2[nH]c(C(=O)N3CCOCC3)cc2c1	1%	17	8%	+	-2%	-5%
COc1ccc(/C(N)=N/OC(=O)CSc2ccc(C)cc2)cc1	-18%	-7	-71%	-2	-3%	1%
CC(Oc1ccccc1)C(=O)Nc1ccccc1C(=O)OCc1cc(=O)n2nc(C3CC3)sc2n1 (configuration not stated)	0%	nt	nt	nt	nt	nt
O=C(O)CCn1c(SCCOc2ccccc2F)nc2ccccc21	-3%	5	-1%	18*	0%	2%
CN(C(=O)Nc1ccc(Cl)c(Cl)c1)c1ccccc1C(=O)O	-6%	13	-76%	3	-3%	-3%
CCOC(=O)NC(=O)CSc1nc(-c2ccc(C)c(C)c2)cn1-c1ccccc1	?	131*	-17%	63*	0%	-34%
O=C(NCCN1CCC(n2c(=O)[nH]c3ccccc32)CC1)c1cc(F)cc(F)c1	5%	nt	nt	nt	nt	nt
CC(=O)N1N=C(c2ccc(Cl)cc2)CC1c1ccco1 (configuration not stated)	1%	-7	-2%	7	-2%	-1%
O=C(c1cc(COc2ccc(F)cc2Cl)on1)N1CC[C@@H]2CCCC[C@H]2C1	0%	-2	-1%	15	-2%	?
Cn1cccc1/C=C1\CCC/C(=C\c2cccn2C)C1=O	4%	109*	-2%	52*	0%	-6%
Cc1ccc(SCCSc2nc(N)cc(=O)[nH]2)cc1	-1%	33	17%	22*	4%	7%
COc1ccc(C2CC(c3ccccc3)=NN2c2ccc(C(N)=O)cc2)cc1 (configuration not stated)	0%	-5	nt	-2	3%	-16%
O=C(O)CCCNC(=O)/C=C/c1ccco1	-3%	-9	-3%	-2	9%	0%
COc1ccccc1NC(=O)Nc1ccccc1Br	-31%	12	-2%	-2	4%	-1%
Cc1cc(C)c(S(=O)(=O)Nc2cc(Cl)c3oc4c(c3c2)C(=O)CCC4)cc1C	1%	nt	nt	nt	nt	nt
COc1ccc(CNC(=O)Cn2c(=O)n3nc(-c4ccc(OC)cc4)nc3c3ccccc32)cc1	3%	nt	nt	nt	nt	nt
CCC(=NCCO)c1c(O)n(C2CCCCC2)c(=O)[nH]c1=O	-6%	-11	1%	-4	-1%	-4%
CC(C)c1ccc(CN(C)C(=O)c2ccc(S(=O)(=O)NCc3ccco3)cc2)cc1	-9%	nt	nt	nt	nt	3%
CC(C)NC(=O)COc1ccc(OCc2ccccc2)cc1	0%	29	nt	20*	-7%	-1%
CC1CCCCN1C(=O)CSc1nnc(-c2cccc(Cl)c2)o1 (configuration not stated)	-2%	nt	nt	nt	nt	nt
Cc1occc1C(=O)N/N=C/C=C\c1ccccc1[N+](=O)[O-]	-7%	70*	-5%	30*	-4%	0%

Bioassay records as filed in PubChem.
